We go through seven compounds from PubChem BioAssay (Tox21).

Several values for one entry are separate records, joined by “and”; a condition that tells them apart may be missing. Equal entries are not always repeated. Inconclusive results are not listed. Where a structure was tested more than once in an assay, its records may differ in their call. Activity calls are given as the source filed them. Unless noted, calls follow the shape of the dose curve; as a rule, active = well fitted curve in the direction sought with a large enough effect in the repeat runs; inconclusive = weak or mixed curves; inactive = no such curve, though single readings can be large; an effect the other way counts as inactive or inconclusive.

Assay [1] addresses Estrogen receptor beta (Homo sapiens) (UniProt Q92731). Description: qHTS assay to identify small molecule agonists of the estrogen receptor beta (ER-beta) signaling pathway (AID 1259377; active = well fitted activation curve with a large enough effect in the signal ratio in the repeat runs, not every such curve was filed as active; the % refers to the signal ratio). In a few lines:
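Reporter cells (HEK293T, ER-beta-UAS-bla) receive compounds or DMSO after a 6 hr pre-incubation. They then incubate 16 hr at 37C/5% CO2, and fluorescence from LiveBLAzer B/G substrate is measured after 2 hours at room temperature.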
Background: Quantitative high-throughput screening tests each substance at several concentrations.

Assay [2] shares this target. Description: qHTS assay to identify small molecule antagonists of the estrogen receptor beta (ER-beta) signaling pathway (AID 1259378; active = well fitted inhibition curve with a large enough effect in the signal ratio in the repeat runs, not every such curve was filed as active; the % refers to the signal ratio). Summed up:
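ER-beta-UAS-bla HEK293T (GripTite) cells in 2% charcoal-stripped FBS medium were preincubated 6 hr at 37C, dosed with compound, then stimulated with 1 nM E2 (final) for 16 hr; beta-lactamase reporter read by B/G FRET fluorescence after 2 hr substrate loading.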

Assay [3] in a line: qHTS assay to identify small molecule agonists of the androgen receptor (AR) signaling pathway in the presence of an antagonist - cell viability counter screen (AID 1259379).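 Also: MDA-kb2 human breast cancer cells carrying an MMTV luciferase reporter; series mostly up to about 92 µM; nearly all actives have a fitted effect of over 25% in size.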 In a few lines: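 Cells: MDA-kb2 (MMTV-luc, AR and GR elements), 3,000/well, 5 hr settle. Added: nilutamide 3.0uM final, then compounds (15 conc.). Incubation: 16 hr, 37C, no CO2. Read-out: CellTiter-Fluor, 1 hr, fluorescence.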

A short description of assay [4]: qHTS assay to identify small molecule agonists of the estrogen receptor beta (ER-beta) signaling pathway - cell viability counter screen (AID 1259380). Also: nearly all actives have a fitted effect of over 30% in size. Also: potency is read from the fitted curve at half-maximal effect. In a few lines: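 HEK293T ER-beta-UAS-bla; 2% CS-FBS; 6 hr pre-plate, 16 hr cpd at 37C/5% CO2; LiveBLAzer read first, then CellTiter-Glo 30 min RT, luminescence.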
The nature of assay [5]: qHTS assay to identify small molecule antagonists of the estrogen receptor beta (ER-beta) signaling pathway - cell viability counter screen (AID 1259382). Also: nearly all actives have a fitted effect of over 55% in size. Also: potency is read from the fitted curve at half-maximal effect. In a few lines: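 Cells: ER-beta-UAS-bla HEK293T, 2,000/well, 2% CS-FBS, 6 hr settle. Cpd + E2 (1nM final), 16 hr, 37C/5% CO2. Bla FRET substrate 2 hr RT, then CellTiter-Glo 30 min RT, luminescence.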
The target of assay [6] is Estrogen receptor (Homo sapiens) (UniProt P03372). Nature of the assay: qHTS assay to identify small molecule agonists of the estrogen receptor alpha (ER-alpha) signaling pathway in the presence of an antagonist (AID 1259383; calls by dose curve; also: top concentration of the series differs between compounds; nearly all actives have a fitted effect of over 15% in size). Summed up: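 VM7Luc4E2, endog. ER-alpha + 4×ERE-luc; charcoal-stripped FBS, phenol red-free, 5 d; 24hr plating; +10.0nM ICI-182,780 (final); cpds 15 conc, 22hr, 37C/5% CO2; ONE-Glo luminescence.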
Sequence of Estrogen receptor (Homo sapiens) (P03372 whole entry, looked up): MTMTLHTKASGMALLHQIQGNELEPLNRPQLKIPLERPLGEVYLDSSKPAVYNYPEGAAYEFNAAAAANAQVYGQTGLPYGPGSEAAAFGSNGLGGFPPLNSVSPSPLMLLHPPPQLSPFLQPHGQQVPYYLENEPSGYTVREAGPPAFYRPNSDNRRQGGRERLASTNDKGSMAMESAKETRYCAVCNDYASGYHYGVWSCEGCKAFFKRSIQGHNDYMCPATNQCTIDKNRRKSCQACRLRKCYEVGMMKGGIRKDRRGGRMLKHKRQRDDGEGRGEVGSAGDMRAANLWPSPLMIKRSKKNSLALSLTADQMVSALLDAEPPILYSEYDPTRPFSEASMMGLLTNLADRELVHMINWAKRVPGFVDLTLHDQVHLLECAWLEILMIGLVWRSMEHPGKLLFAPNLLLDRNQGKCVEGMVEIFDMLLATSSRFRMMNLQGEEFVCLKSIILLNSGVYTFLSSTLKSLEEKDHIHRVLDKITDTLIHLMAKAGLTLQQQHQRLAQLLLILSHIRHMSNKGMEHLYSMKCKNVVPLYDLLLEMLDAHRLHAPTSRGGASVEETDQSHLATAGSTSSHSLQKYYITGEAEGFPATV

Assay [7] in a line: qHTS assay to identify small molecule agonists or antagonists of the thyroid stimulating hormone receptor (TSHR) signaling pathway - wild type cell line counter screen (AID 1259384; calls by dose curve). In a few lines: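 Wild-type HEK293 cells were plated 18 h at 37 C/5% CO2, pin-dosed with compound plus Ro20-1724 medium, held 30 min at room temperature, then given cAMP-d2 and anti-cAMP-cryptate; fluorescence was read after 1 h. Fifteen concentrations, triplicate.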

In assay [8] the target is Thyrotropin receptor (Homo sapiens) (UniProt P16473). Description: qHTS assay to identify small molecule antagonists of the thyroid stimulating hormone receptor (TSHR) signaling pathway (AID 1259385; calls by dose curve; also: nearly all actives have a fitted effect of over 20% in size). In a few lines:
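TSHR-HEK293 cells were plated and held 18 h at 37C/5% CO2, then given compound plus Ro20-1724 and stimulated with TSH at 1.5 ng/mL final. After 30 min at room temperature, cAMP was detected with cAMP-d2/anti-cAMP-cryptate (1 h) by fluorescence.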

A short description of assay [9]: qHTS assay to identify small molecule agonists of the estrogen receptor alpha (ER-alpha) signaling pathway in the presence of an antagonist - cell viability counter screen (AID 1259386).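 Also: series mostly up to about 92 µM; cells exposed to compounds for 22 h at 37 °C before the viability read; nearly all actives have a fitted effect of over 30% in size.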 Summed up:
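VM7Luc4E2, stripped-serum pre-culture 5 d; 24hr plating; +ICI-182,780 10.0nM final; cpds 15 conc, 22hr, 37C/5% CO2; CellTiter-Fluor added at 21hr, fluorescence 1hr later.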

Assay [10] deals with Progesterone receptor (Homo sapiens) (UniProt P06401). Nature of the assay: qHTS assay to identify small molecule antagonists of the progesterone receptor (PR) signaling pathway (AID 1346795; active = well fitted inhibition curve with a large enough effect in the signal ratio in the repeat runs, not every such curve was filed as active; the % refers to the signal ratio). In a few lines: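 Stimulus R5020 at 1 nM final; cells HEK293T PR-UAS-bla; medium with 2% charcoal-stripped FBS; compound exposure 16 hr at 37C, 5% CO2; detection by FRET beta-lactamase substrate, 2 hr, room temperature.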
Sequence of Progesterone receptor (Homo sapiens) (P06401 whole entry, looked up): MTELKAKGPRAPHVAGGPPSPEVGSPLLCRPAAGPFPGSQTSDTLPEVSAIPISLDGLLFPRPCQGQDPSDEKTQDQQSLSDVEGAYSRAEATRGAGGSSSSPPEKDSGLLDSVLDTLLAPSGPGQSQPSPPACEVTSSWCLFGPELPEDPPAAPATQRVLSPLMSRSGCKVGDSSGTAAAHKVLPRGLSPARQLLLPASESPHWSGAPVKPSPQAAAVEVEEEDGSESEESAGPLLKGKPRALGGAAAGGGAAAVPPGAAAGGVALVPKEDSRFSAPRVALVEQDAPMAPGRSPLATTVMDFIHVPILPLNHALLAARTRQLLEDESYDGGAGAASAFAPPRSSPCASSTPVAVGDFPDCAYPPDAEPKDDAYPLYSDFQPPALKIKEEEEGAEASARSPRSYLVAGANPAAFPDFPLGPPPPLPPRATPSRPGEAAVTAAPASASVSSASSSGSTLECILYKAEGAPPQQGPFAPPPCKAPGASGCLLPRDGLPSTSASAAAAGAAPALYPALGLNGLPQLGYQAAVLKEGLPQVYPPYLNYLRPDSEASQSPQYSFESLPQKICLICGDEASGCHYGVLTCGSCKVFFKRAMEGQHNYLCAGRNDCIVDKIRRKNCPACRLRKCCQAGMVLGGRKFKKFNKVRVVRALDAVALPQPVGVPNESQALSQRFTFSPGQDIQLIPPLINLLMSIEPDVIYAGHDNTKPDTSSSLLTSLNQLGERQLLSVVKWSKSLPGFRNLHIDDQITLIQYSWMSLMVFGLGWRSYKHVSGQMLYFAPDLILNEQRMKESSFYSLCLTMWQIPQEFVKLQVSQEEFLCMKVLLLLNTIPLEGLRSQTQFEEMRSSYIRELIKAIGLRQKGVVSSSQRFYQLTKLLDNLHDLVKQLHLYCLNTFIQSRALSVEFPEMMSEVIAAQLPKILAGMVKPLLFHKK

A short description of assay [11]: qHTS assay to identify small molecule antagonists of the progesterone receptor (PR) signaling pathway - cell viability counter screen (AID 1346798). Also: series mostly up to about 92 µM; nearly all actives have a fitted effect of over 50% in size. Summed up:
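In the same plates used for the beta-lactamase readout, cell viability of compound- and R5020-treated PR-UAS-bla HEK293T cells (16 hr, 37C) was assessed by CellTiter-Glo luminescence.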

The nature of assay [12]: qHTS assay to identify small molecule agonists of the progesterone receptor (PR) signaling pathway - cell viability counter screen (AID 1346799; calls by dose curve; also: nearly all actives have a fitted effect of over 45% in size). In a few lines: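 Multiplexed viability read: CellTiter-Glo luminescence, 30 min RT, following LiveBLAzer FRET measurement on PR-UAS-bla HEK293T cells exposed to compounds 16 hr.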
Assay [13] can be described thus: qHTS assay to identify small molecule antagonists of the TGF-beta/Smad signaling pathway - cell viability counter screen (AID 1346824). Also: nearly all actives have a fitted effect of over 50% in size. Summed up:
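SBE-bla HEK 293T cells were plated overnight at 37 C, then given compounds in DMSO plus TGF-beta1 (added as 0.25 ng/mL solution) for 5 hr. After the bla read, CellTiter-Glo was added to the same wells and luminescence read after 30 min at room temperature.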

Assay [14] is described as follows: qHTS assay to identify small molecule agonists of the TGF-beta/Smad signaling pathway - cell viability counter screen (AID 1346829). Also: top concentration of the series differs between compounds; nearly all actives have a fitted effect of over 45% in size. Summed up:
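CellTiter-Glo luminescence readout; SBE-bla HEK 293T cells, overnight plating, compound 5 hr at 37 C/5% CO2, then bla substrate 2 hr RT, then CellTiter-Glo 30 min RT.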

A short description of assay [15]: qHTS assay to identify small molecule agonists of the TGF-beta/Smad signaling pathway (AID 1346859; active = well fitted activation curve with a large enough effect in the signal ratio in the repeat runs, not every such curve was filed as active; the % refers to the signal ratio; also: series mostly up to about 77 µM). Summed up: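 Screening used HEK 293T SBE-bla cells at 4,000/well. Test agents: 5 hr, 37 C. Detection: FRET substrate, 2 hr RT, then excitation 405 nm with emissions at 460 and 530 nm.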
Assay [16] concerns the target Thyrotropin-releasing hormone receptor (Homo sapiens) (UniProt P34981). Description: qHTS assay to identify small molecule antagonists of the thyrotropin-releasing hormone receptor (TRHR) signaling pathway (AID 1346877; active = well fitted inhibition curve with a large enough effect in the repeat runs, not every such curve was filed as active; also: series mostly up to about 51 µM). Summed up:
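Intracellular calcium fluorescence, read kinetically every second over 3 min, reports TRH-evoked signalling in HEK293 cells carrying TRHR. Test compounds were added 5 min ahead of a 1 nM TRH challenge.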

For assay [17] the target is unchanged. Description: qHTS assay to identify small molecule agonists of the thyrotropin-releasing hormone receptor (TRHR) signaling pathway (AID 1346891; calls by dose curve; also: series mostly up to about 58 µM). In a few lines: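 Readout was intracellular calcium fluorescence in TRHR-Hek293 cells. Cells were incubated 18 h, dye-loaded 2 h at 37 °C, and treated with compound in agonist mode.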
The target of assay [18] is Progesterone receptor (Homo sapiens) (UniProt P06401). Description: qHTS assay to identify small molecule agonists of the progesterone receptor (PR) signaling pathway (AID 1346784; calls by dose curve; also: nearly all actives have a fitted effect of over 30% in size). In a few lines:
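Reporter assay, GripTite PR-UAS-bla HEK 293T cells: 16 hr exposure to DMSO-dissolved compounds at 37C, 5% CO2, in steroid-depleted (2% charcoal-stripped FBS) medium; beta-lactamase measured by FRET fluorescence.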

Assay [19] deals with Androgen receptor (Homo sapiens) (UniProt P10275). Nature of the assay: qHTS assay to identify small molecule agonists of the androgen receptor (AR) signaling pathway in the presence of an antagonist (AID 1259381; calls by dose curve; also: nearly all actives have a fitted effect of over 15% in size). In a few lines: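 MDA-kb2 cells, 3,000/well, rested 5hr at 37C/0% CO2 → nilutamide 3.0uM final or buffer → compounds, 15 conc. → 16hr at 37C → ONE-Glo, 30min RT → luminescence.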
Sequence of Androgen receptor (Homo sapiens) (P10275 whole entry, looked up): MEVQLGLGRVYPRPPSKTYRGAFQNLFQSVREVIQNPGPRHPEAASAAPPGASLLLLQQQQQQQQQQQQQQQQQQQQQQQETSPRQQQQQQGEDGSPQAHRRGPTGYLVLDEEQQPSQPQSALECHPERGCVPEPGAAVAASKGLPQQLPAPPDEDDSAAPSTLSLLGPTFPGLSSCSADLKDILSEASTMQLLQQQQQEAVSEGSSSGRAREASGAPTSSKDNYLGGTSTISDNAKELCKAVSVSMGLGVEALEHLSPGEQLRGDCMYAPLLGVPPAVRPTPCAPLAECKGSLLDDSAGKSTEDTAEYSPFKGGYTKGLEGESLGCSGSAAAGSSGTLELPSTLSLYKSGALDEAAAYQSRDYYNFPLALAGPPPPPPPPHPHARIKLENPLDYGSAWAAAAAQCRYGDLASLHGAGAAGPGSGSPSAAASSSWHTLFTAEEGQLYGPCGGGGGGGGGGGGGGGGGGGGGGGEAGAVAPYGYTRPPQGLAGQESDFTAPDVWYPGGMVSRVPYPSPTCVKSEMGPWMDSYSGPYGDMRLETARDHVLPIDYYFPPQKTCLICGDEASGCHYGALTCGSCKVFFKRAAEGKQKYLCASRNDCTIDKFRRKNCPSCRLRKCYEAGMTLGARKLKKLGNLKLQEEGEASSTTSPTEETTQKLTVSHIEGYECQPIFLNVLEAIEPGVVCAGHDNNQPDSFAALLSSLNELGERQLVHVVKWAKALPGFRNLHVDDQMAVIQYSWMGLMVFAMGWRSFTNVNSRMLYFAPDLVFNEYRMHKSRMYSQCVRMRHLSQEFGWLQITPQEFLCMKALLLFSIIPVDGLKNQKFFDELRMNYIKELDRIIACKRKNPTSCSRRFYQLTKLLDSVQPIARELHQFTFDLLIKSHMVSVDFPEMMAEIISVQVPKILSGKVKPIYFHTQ

Sequence of Thyrotropin-releasing hormone receptor (Homo sapiens) (P34981 whole entry, looked up): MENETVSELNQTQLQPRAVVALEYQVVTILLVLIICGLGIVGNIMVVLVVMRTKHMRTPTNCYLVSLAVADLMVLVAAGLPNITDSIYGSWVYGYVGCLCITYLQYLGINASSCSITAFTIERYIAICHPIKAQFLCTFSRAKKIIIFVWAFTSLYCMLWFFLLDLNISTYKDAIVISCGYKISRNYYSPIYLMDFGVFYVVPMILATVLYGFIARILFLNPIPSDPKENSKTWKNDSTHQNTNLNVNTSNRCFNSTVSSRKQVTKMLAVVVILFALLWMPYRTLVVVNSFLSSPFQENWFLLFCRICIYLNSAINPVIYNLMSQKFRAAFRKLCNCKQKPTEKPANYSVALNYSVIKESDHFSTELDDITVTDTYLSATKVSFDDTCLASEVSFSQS
Sequence of Thyrotropin receptor (Homo sapiens) (P16473 whole entry, looked up): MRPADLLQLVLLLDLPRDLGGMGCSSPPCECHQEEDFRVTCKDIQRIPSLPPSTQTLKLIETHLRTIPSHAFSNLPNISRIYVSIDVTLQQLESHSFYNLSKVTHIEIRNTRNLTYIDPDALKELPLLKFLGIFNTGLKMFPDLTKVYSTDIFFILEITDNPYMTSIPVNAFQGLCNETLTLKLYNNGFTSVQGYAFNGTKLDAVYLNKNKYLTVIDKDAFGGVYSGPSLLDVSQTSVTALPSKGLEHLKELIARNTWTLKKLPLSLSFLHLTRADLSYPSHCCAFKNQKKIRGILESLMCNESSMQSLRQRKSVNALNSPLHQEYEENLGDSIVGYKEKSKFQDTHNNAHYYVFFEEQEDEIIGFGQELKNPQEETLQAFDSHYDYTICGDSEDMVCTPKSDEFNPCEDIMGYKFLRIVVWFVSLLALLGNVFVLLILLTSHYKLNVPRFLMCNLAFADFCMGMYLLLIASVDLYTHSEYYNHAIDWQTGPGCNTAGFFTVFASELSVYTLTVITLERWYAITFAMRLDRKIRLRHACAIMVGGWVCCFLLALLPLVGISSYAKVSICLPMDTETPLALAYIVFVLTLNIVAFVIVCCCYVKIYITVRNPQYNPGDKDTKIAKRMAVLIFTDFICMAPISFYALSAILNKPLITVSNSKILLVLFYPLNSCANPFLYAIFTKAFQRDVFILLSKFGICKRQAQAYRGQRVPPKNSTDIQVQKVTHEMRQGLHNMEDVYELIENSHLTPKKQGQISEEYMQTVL
Sequence of Estrogen receptor beta (Homo sapiens) (Q92731 whole entry, looked up): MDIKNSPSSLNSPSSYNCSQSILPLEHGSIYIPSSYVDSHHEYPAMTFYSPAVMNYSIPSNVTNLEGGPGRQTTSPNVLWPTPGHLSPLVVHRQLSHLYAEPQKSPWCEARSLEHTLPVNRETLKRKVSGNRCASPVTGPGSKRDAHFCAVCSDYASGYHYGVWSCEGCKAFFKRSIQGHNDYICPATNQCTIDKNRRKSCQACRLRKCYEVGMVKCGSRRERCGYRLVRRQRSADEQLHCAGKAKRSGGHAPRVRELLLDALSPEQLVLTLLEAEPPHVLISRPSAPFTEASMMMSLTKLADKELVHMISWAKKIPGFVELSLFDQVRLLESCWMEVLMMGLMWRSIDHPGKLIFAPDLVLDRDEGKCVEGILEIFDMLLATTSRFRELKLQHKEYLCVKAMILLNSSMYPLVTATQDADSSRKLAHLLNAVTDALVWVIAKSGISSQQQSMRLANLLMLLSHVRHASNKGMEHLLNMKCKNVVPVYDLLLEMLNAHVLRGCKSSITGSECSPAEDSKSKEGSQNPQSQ

For `CN(C)P(=O)(N(C)C)N(C)C`, the Potency result in assay [1], in assay [2], in assay [3], in [4], in [5] and in [6] was “inactive” throughout. The Potency entry in assay [7], in [8], in assay [9], in [10], in assay [11] and in [12] was “inactive” throughout. The Potency entry in [13], in [14], in [15] and in assay [16] was “inactive” in each case. Further, the compound was classed as inactive in [17].

As for `[Cl-].[Cl-].[Cl-].[Fe+3]`, the Potency result in [3], in [4], in assay [5], in assay [9], in assay [18] and in [10] was “inactive” in each case. The Potency entry in assay [11], in assay [12], in [14] and in assay [15] was “inactive” each time.

For the compound `Cc1ccc(N=CN(C)C=Nc2ccc(C)cc2C)c(C)c1`, the Potency result in assay [1], in [2], in [3], in assay [5], in assay [6] and in assay [7] was “inactive” throughout. Besides, the Potency entry in [8], in assay [9], in assay [10], in assay [11], in [12] and in assay [14] was “inactive” each time. The Potency result in [16] is “inactive”. Also, the Potency in [4] was 54.7 µM (active) and 30.6 µM (active) and inactive. Moreover, the call in [17] was inactive.

Regarding `CS(=O)(=O)NC(=O)c1cc(Oc2ccc(C(F)(F)F)cc2Cl)ccc1[N+](=O)[O-]`, the Potency result in [1], in assay [3], in [4], in [5], in assay [7] and in assay [8] was “inactive” throughout. Besides, the Potency entry in assay [9], in [10], in [11], in assay [12] and in assay [14] was “inactive” each time.

With `CC(C)(c1ccc(OCC2CO2)cc1)c1ccc(OCC2CO2)cc1` (configuration not stated), the Potency entry in [3], in assay [6], in assay [7], in assay [8], in assay [9] and in assay [11] was “inactive” throughout. In addition, the Potency result in [12], in [13], in assay [14], in assay [15] and in assay [16] was “inactive” each time. Besides, the Potency in assay [4] is 61.9 µM (active); in assay [5], 43.8 µM (active) and inactive. The outcome in assay [19] and in [17] was inactive.

In the case of `CC(C)=CC1C(C(=O)OCN2C(=O)C3=C(CCCC3)C2=O)C1(C)C` (configuration not stated), the Potency result in assay [3], in assay [5], in assay [7], in assay [8], in assay [9] and in [10] was “inactive” throughout. The Potency result in [11], in [13], in assay [14] and in assay [16] was “inactive” each time. Besides, the result in [19] and in assay [17] was inactive.

Consider `Cc1cc(Cl)ccc1N=CN(C)C`, for which the Potency entry in [1], in assay [2], in assay [3], in assay [4], in assay [5] and in assay [7] was “inactive” throughout. Besides, the Potency entry in [8], in assay [9], in [18], in assay [10], in assay [11] and in assay [12] was “inactive” each time. Further, the Potency entry in assay [13], in assay [14], in assay [15] and in assay [16] was “inactive” each time. In addition, in assay [17], the outcome was inactive.
